Mcl-1 Bim block: disrupts Bim peptide binding to human Mcl-1. Q07820. Bead-based flow cytometry, Bim peptide-Mcl-1 binding. inhibition, % at 10 µM. AID 1009. 0.1% of 190,000 active; in the data active means inhibition above about 40%
MCL1-BIM inh: disrupts human MCL1 binding to BIM-BH3 peptide; AID 2057; inhibition, % at 10.9 µM; GST-MCL1 / FITC-Bim-BH3 fluorescence polarization; 0.68% of 320,000 active;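 active means inhibition above the mean inhibition of all tested compounds plus 3 SD, set per campaign, cut at about 40% in these data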;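 further: higher means more loss of mP so more displacement of Bim peptide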
Mcl1 Noxa PPI: Mcl-1/Noxa interaction inhibition | TR-FRET Mcl-1/Noxa peptide binding, 2 h | inhibition, % at 21.7 µM | 1.5% of 220,000 active | AID 1022;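 active means compounds that cut the protein-peptide binding signal by more than 50% relative to plate controls in a single-dose test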;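 further: His-tagged Mcl-1 with rhodamine Noxa BH3 peptide and terbium anti-His antibody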
BCLXL inh: Bcl-xL (human) inhibition; Q07817; GST-Bcl-xL / FITC-Bim BH3 peptide fluorescence polarization; 0.7% of 320,000 active; inhibition, % at 10.9 µM;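 active means inhibition above the mean of all tested compounds plus 3 SD, cutoff set per campaign, cut at about 30% in these data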;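 further: inhibitors lower millipolarization by displacing the labeled peptide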
Target sequence (Q07817 whole entry, looked up): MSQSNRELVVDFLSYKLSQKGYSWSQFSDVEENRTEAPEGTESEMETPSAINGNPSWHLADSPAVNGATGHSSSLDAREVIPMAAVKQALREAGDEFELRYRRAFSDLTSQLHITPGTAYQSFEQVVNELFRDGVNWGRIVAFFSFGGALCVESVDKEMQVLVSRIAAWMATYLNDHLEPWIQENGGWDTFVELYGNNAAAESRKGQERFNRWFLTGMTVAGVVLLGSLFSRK
Mcl1-Bid inh: disrupts binding of human Mcl-1 to Bid peptide; inhibition, % at 21.7 µM; Q07820; 0.97% of 220,000 active; AID 1021; TR-FRET Mcl-1/Bid-Dy647 peptide binding, 1536-well;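 active means compounds that cut the binding signal by more than half at the single screening dose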;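 further: His-tagged Mcl-1 with europium anti-His antibody binding Bid BH3 peptide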
GLD-1 TGE inh: GLD-1-TGE RNA interaction inhibition (C. elegans); inhibition, % at 5.96 µM; purified GLD-1 + fluorescein TGE RNA, fluorescence polarization; Q17339; 0.44% of 320,000 active;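 active means percent inhibition above a per-plate cutoff, the plate mean of test compounds plus 3 SD, cut at about 30% in these data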
BCLXL inh confirm: counter-screen for MCL1 inhibitors: confirmation of human Bcl-xL inhibitors; shares compounds with MCL1-BIM inh; GST-Bcl-xL / FITC-Bim BH3 peptide FP binding; inhibition, % at 10.9 µM; 54% of 1,700 active; AID 2166;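 active means inhibition above a cutoff equal to the mean inhibition of all tested compounds plus 3 SD, cut at about 30% in these data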
MCL1 inh confirm: MCL1-BIM-BH3 interaction inhibition, confirmation. 61% of 1,700 active. GST-MCL1 / FITC-Bim-BH3 fluorescence polarization. shares compounds with MCL1-BIM inh. inhibition, % at 10.9 µM. AID 2168;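 active means inhibition above the average of all tested compounds plus 3 SD, cut at about 40% in these data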
A number is an active result; . = inactive; / = no result shown. This is a sample that favours compounds with a hit; in the whole collection about 2.3% have one here.

SMILES | Mcl-1 Bim block | MCL1-BIM inh | Mcl1 Noxa PPI | BCLXL inh | Mcl1-Bid inh | GLD-1 TGE inh | BCLXL inh confirm | MCL1 inh confirm
CSc1nc2ccc(NC(=O)NC(=O)c3c(F)cccc3F)cc2s1 | / | . | . | . | . | . | / | /
O=C1NC[C@H](CC2CCCCC2)N(CCc2cccc(F)c2)C1=O | / | . | / | . | / | . | / | /
Cc1cc2nc3ccc(N(C)C)cc3nc2cc1N | / | 125.7 | / | 120.1 | / | 41.0 | 127.7 | 143.5
O=[N+]([O-])c1cccc(Oc2cnccn2)c1 | / | 41 | / | . | / | . | . | .
CCOC(=O)c1cc(-c2ccc(/C=C3/C(=O)NC(=O)C(C#N)=C3C)o2)ccc1Cl | . | 121.0 | 102.3 | 85.3 | 93.0 | 42.2 | 104.6 | 149.8
O=C(Oc1ccc2c(c1)O/C(=C\c1ccncc1)C2=O)c1ccccc1 | . | 93 | . | 81 | . | 75 | . | 54
O=C(Nc1c2c(nn1-c1ccc(F)cc1)CS(=O)(=O)C2)c1ccc2c(c1)OCO2 | / | . | / | . | / | . | / | /
CC1CCCC(NC(=O)CCC(=O)NCc2ccccc2)C1C (configuration not stated) | / | . | / | . | / | . | / | /
CC1CCCCN1C(=O)Cn1nnc(-c2cccnc2)n1 (configuration not stated) | . | 91.3 | . | 84.7 | . | 73.8 | 72.9 | 110.3
CC(C)c1ccc2nc(SCC(=O)NCC3CCCO3)c(C#N)cc2c1 (configuration not stated) | / | . | / | . | / | . | / | /
CCC1Cc2c(nc(N)c3c(N)nc(N4CCCCC4)c(C#N)c23)O1 (configuration not stated) | . | . | . | . | . | . | / | /
O=C(c1ccc2ncsc2c1)N1CCCCC1 | / | . | / | . | / | . | / | /
COc1ccc(NC(=O)CN(C)C(=O)c2cc3c(s2)CCC3)cc1 | / | 74 | / | . | / | . | . | 71
CCC(C)N(C(=O)COC(=O)c1ccccc1SCC(=O)N1CCCC1)C1CCS(=O)(=O)C1 (configuration not stated) | / | . | / | . | / | . | / | /
CSc1nnc(-c2ccco2)c(-c2ccco2)n1 | . | 42.5 | 78.4 | . | . | . | . | 55.6
Cc1ccc(-c2cc(C(=O)Nc3sc4c(c3C(=O)NCc3ccco3)CCC4)[nH]n2)c(O)c1 | . | . | . | . | . | . | / | /
COC/C=C/C1=CC2=CC(=O)C(C)(OC(=O)c3cnc4ccccc4n3)C(=O)C2=CO1 (configuration not stated) | / | 96 | / | 74 | / | 58 | . | 56
COc1ccc(N2CCN(C(=O)c3ccc(NC(=O)C4=CSCCO4)cc3)CC2)cc1 | / | . | / | . | / | . | / | /
Cc1nn(-c2c(Cl)cc(Cl)cc2Cl)c(=O)c2ccccc12 | . | . | . | . | . | . | / | /
CC1C2C(c3ccccc3)N(C)C(=O)N(C)C2N(C)C(=O)N1C (configuration not stated) | . | 55.4 | . | 55.2 | . | . | 38.0 | 44.9
O=c1oc2c3c4c(cc2s1)CCCN4CCC3 | . | 165.3 | 51.0 | 130.4 | . | 75.8 | 99.3 | 120.0
CC(C)C(NCC(=O)Nc1ccccc1C(=O)NC1CC1)c1ccccc1 (configuration not stated) | / | / | / | / | / | . | / | /
Cc1cc(=O)n2nc(N3CCCC(C(=O)NC4CCC(C)CC4)C3)sc2n1 (configuration not stated) | / | . | / | . | / | . | / | /
CCN(Cc1ccc(C#CCCO)cc1)CC1CCCN(CCc2cccc(F)c2)C1 (configuration not stated) | / | . | / | . | / | . | / | /
Cn1c(CC(=O)NNC(=O)c2ccccc2[N+](=O)[O-])nc2ccccc21 | / | . | / | . | / | . | / | /
CCOC(=O)c1[nH]c2ccc(Cl)cc2c1NC(=O)/C=C/c1ccc2c(c1)OCO2 | . | . | . | . | . | . | / | /
Cn1cc(Cl)c(C(=O)Nc2nc3ccc(Cl)cc3s2)n1 | . | . | . | . | . | . | / | /
CCOc1ccccc1Nc1cc(C)nc2ccc(C)cc12 | / | . | / | . | / | . | / | /
O=C(Nc1ccc2c(c1)OCO2)c1cnccn1 | . | . | . | . | . | . | / | /
CCOc1ccc(NC(=O)c2cccc(-n3cccc3)c2)cc1S(=O)(=O)N1CCOCC1 | / | 67 | / | . | / | . | . | 56

Screening data as filed in PubChem.
